# In ChEMBL document CHEMBL4513147, “CO-ADD screening of Armstrong State University (GA, USA) compounds”:
# Results with a measured potency or affinity are listed apart.
# Assays:
# Klebsiella pneumoniae = details: Concentration 32 ug.mL-1; ASSAY_TEST Inhibition of Bacterial Growth; detection method Absorption (OD600); MEDIA CAMHB; plate type 384well; NBS; CORNING #3640; time 18 hr
# Candida albicans = details: 32 ug/mL
# Cryptococcus neoformans = details: Concentration 32 ug.mL-1; ASSAY_TEST Inhibition of Fungal Growth; detection method Resazurin; Absorption (OD600-OD570); plate type 384well; NBS; CORNING #3640
structure (smiles),measurement,setting,value
COc1ccc2c(c1)C(=O)C(=Cc1cccnc1Cl)CC2,Inhibition,Klebsiella pneumoniae,12.62%
same,Inhibition,Candida albicans,6.91%
same,Inhibition,Cryptococcus neoformans,-40.92%
COc1ccc2c(c1)CCC(=Cc1cccnc1)C2=O,Inhibition,Klebsiella pneumoniae,16.02%
same,Inhibition,Candida albicans,2.52%
same,Inhibition,Cryptococcus neoformans,-44.32%
COc1ccc2c(c1)CCC(=Cc1cccnc1Cl)C2=O,Inhibition,Klebsiella pneumoniae,12.5%
same,Inhibition,Candida albicans,3.75%
same,Inhibition,Cryptococcus neoformans,-15.01%
COc1ccc2c(c1)CCC(=Cc1ccoc1)C2=O,Inhibition,Klebsiella pneumoniae,11.83%
same,Inhibition,Candida albicans,5.64%
same,Inhibition,Cryptococcus neoformans,-36.87%
COc1cccc2c1CCC(=Cc1ccco1)C2=O,Inhibition,Klebsiella pneumoniae,9.39%
same,Inhibition,Candida albicans,2.23%
same,Inhibition,Cryptococcus neoformans,7.54%
COc1ccc2c(c1)C(=O)C(=Cc1cccnc1Cl)CC2.Cl,Inhibition,Klebsiella pneumoniae,17.3%
same,Inhibition,Candida albicans,3.54%
same,Inhibition,Cryptococcus neoformans,-54.29%
COc1cccc2c1CCC(=Cc1ccoc1)C2=O,Inhibition,Klebsiella pneumoniae,11.44%
same,Inhibition,Candida albicans,10.1%
same,Inhibition,Cryptococcus neoformans,-46.61%
COc1ccc2c(c1)C(=O)C(=Cc1cccc(C=C3CCc4ccc(OC)cc4C3=O)c1)CC2,Inhibition,Klebsiella pneumoniae,10.58%
same,Inhibition,Candida albicans,2.22%
same,Inhibition,Cryptococcus neoformans,-34.17%
COc1ccc2c(c1)CCC(=Cc1ccccn1)C2=O,Inhibition,Klebsiella pneumoniae,8.96%
same,Inhibition,Candida albicans,0.77%
same,Inhibition,Cryptococcus neoformans,-41.47%
COc1ccc2c(c1)C(=O)C(=Cc1ccco1)CC2,Inhibition,Klebsiella pneumoniae,14.42%
same,Inhibition,Candida albicans,6.5%
same,Inhibition,Cryptococcus neoformans,-54.58%
COc1ccc2c(c1)C(=O)C(=Cc1ccccn1)CC2,Inhibition,Klebsiella pneumoniae,11.4%
same,Inhibition,Candida albicans,3.51%
same,Inhibition,Cryptococcus neoformans,-7.78%
COc1ccc2c(c1)CCC(=Cc1cnccc1OC)C2=O,Inhibition,Klebsiella pneumoniae,11.4%
same,Inhibition,Candida albicans,-0.18%
same,Inhibition,Cryptococcus neoformans,-48.3%
CC(C)(C)OC(=O)N1CC(=Cc2ccoc2)C(=O)/C(=C/c2ccoc2)C1,Inhibition,Klebsiella pneumoniae,21.57%
same,Inhibition,Candida albicans,14.2%
same,Inhibition,Cryptococcus neoformans,-84.77%
Cc1ccc(C=C2CN(C(=O)OC(C)(C)C)C/C(=C\c3ccc(C)cc3C)C2=O)c(C)c1,Inhibition,Klebsiella pneumoniae,13.54%
same,Inhibition,Candida albicans,-1.7%
same,Inhibition,Cryptococcus neoformans,-52.76%
COc1ccc2c(c1)C(=O)C(=Cc1cccnc1Br)CC2,Inhibition,Klebsiella pneumoniae,8.16%
same,Inhibition,Candida albicans,1.26%
same,Inhibition,Cryptococcus neoformans,-14.82%
COc1ccc2c(c1)C(=O)C(=Cc1ccoc1)CC2,Inhibition,Klebsiella pneumoniae,17.88%
same,Inhibition,Candida albicans,8.42%
same,Inhibition,Cryptococcus neoformans,-57.68%
COc1ccc2c(c1)CCC(=Cc1cccnc1Br)C2=O,Inhibition,Klebsiella pneumoniae,13.02%
same,Inhibition,Candida albicans,3.93%
same,Inhibition,Cryptococcus neoformans,-19.45%
COc1ccc2c(c1)C(=O)C(=Cc1cncc(Br)c1)CC2,Inhibition,Klebsiella pneumoniae,11.33%
same,Inhibition,Candida albicans,3.19%
same,Inhibition,Cryptococcus neoformans,-18.22%
COc1ccc2c(c1)CCC(=Cc1cncc(Br)c1)C2=O,Inhibition,Klebsiella pneumoniae,10.09%
same,Inhibition,Candida albicans,4.95%
same,Inhibition,Cryptococcus neoformans,-1.36%
COc1cc2c(cc1OC)C(=O)C(=Cc1ccoc1)CC2,Inhibition,Klebsiella pneumoniae,14.64%
same,Inhibition,Candida albicans,20%
same,Inhibition,Cryptococcus neoformans,-157.54%
COc1ccc2c(c1)C(=O)C(=Cc1cccnc1)CC2,Inhibition,Klebsiella pneumoniae,13.34%
same,Inhibition,Candida albicans,3.76%
same,Inhibition,Cryptococcus neoformans,20.35%
COc1ccc2c(c1)C(=O)C(=Cc1cnccc1OC)CC2,Inhibition,Klebsiella pneumoniae,13.46%
same,Inhibition,Candida albicans,2.37%
same,Inhibition,Cryptococcus neoformans,-28.9%
COc1ccc2c(c1)CCC(=Cc1ccncc1)C2=O,Inhibition,Klebsiella pneumoniae,14.05%
same,Inhibition,Candida albicans,2.55%
same,Inhibition,Cryptococcus neoformans,-80.91%
COc1ccc2c(c1)CCC(=Cc1ccc(OC)nc1)C2=O,Inhibition,Klebsiella pneumoniae,13.52%
same,Inhibition,Candida albicans,3.72%
same,Inhibition,Cryptococcus neoformans,-60.31%
COc1ccc2c(c1)C(O)C(=Cc1cccnc1Cl)CC2 (stereo not drawn),Inhibition,Klebsiella pneumoniae,10.57%
same,Inhibition,Candida albicans,15%
same,Inhibition,Cryptococcus neoformans,-69.16%
COc1cc2c(cc1OC)C(=O)C(=Cc1ccco1)CC2,Inhibition,Klebsiella pneumoniae,12.89%
same,Inhibition,Candida albicans,36.5%
same,Inhibition,Cryptococcus neoformans,-192.19%
COc1ccc(/C=C/C(=O)c2ccc(OCc3ccc(Br)cc3)cc2)cc1OC,Inhibition,Klebsiella pneumoniae,12.55%
same,Inhibition,Candida albicans,14.1%
same,Inhibition,Cryptococcus neoformans,-82.08%
CC(C)(C)OC(=O)N1CC(=Cc2ccco2)C(=O)/C(=C/c2ccco2)C1,Inhibition,Klebsiella pneumoniae,8.12%
same,Inhibition,Candida albicans,19.9%
same,Inhibition,Cryptococcus neoformans,-64.29%
COc1ccc2c(c1)C(=O)C(=Cc1cccnc1OC)CC2,Inhibition,Klebsiella pneumoniae,14.75%
same,Inhibition,Candida albicans,2.73%
same,Inhibition,Cryptococcus neoformans,-33.37%
COc1cccc2c1CCC(=Cc1cccc(C=C3CCc4c(OC)cccc4C3=O)c1)C2=O,Inhibition,Klebsiella pneumoniae,0.44%
same,Inhibition,Candida albicans,12.4%
same,Inhibition,Cryptococcus neoformans,-91.11%
COc1ccc2c(c1)CCC(=Cc1ccco1)C2=O,Inhibition,Klebsiella pneumoniae,10.81%
same,Inhibition,Candida albicans,4.52%
same,Inhibition,Cryptococcus neoformans,-43.38%
